Measured values reported in PubChem BioAssay AID1159580 (chemical genetic matrix, 2015).
Several values for one entry are separate records, joined by “and”; a condition that tells them apart may be missing. Identical values can stand only once. Hit rate of the full screen: of about 5,500 compounds, about 2,000 (36%) were called active. Roughly 18% stayed inconclusive and do not appear here. No stated cut-off is given here; in the data, active means normalized growth mostly below about 0.91 (no sharp cut-off); inconclusive means no clear call, values can overlap the other calls; inactive means mostly above about 0.92. Some of the results follow.

Assay: chemical genetic growth profiling, strain panel (AID 1159580);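 further: tested at 20 µM; growth read once vehicle control cultures reached saturation at 30 °C; 1 = growth at the plate median or of vehicle wells; lower values mean less growth of the strain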
Details: S. cerevisiae deletion strains, growth OD

Measured: normalized growth

C#C[C@]1(O)CCC2C3CCC4=CC(=O)CC[C@@H]4C3CC[C@@]21C (some centres undefined)
inactive: locus YAL021C, strain ccr4, hits give low values 0.973 | locus YAL026C, strain drs2, hits give low values 0.967 | locus YAL030W, strain snc1, hits give low values 0.987 | locus YBL061C, strain skt5, hits give low values 0.989 | locus YBR009C, strain hhf1, hits give low values 0.985 | locus YBR021W, strain FUR4, hits give low values 0.978 | locus YBR023C, strain chs3, hits give low values 0.987 | locus YBR171W, strain sec66, hits give low values 0.969 | locus YBR229C, strain ROT2, hits give low values 0.997 | locus YBR231C, strain swc5, hits give low values 1 | locus YBR279W, strain paf1, hits give low values 0.994 | locus YCL011C, strain gbp2, hits give low values 0.984 | locus YCL016C, strain dcc1, hits give low values 1 | locus YCL029C, strain bik1, hits give low values 0.984 | locus YCL061C, strain MRC1, hits give low values 0.977 | locus YCL069W, strain vba3, hits give low values 0.968 | locus YCR088W, strain abp1, hits give low values 0.982 | locus YDL005C, strain med2, hits give low values 0.962 | locus YDL035C, strain GPR1, hits give low values 0.98 | locus YDL040C, strain nat1, hits give low values 0.984 | locus YDL074C, strain BRE1, hits give low values 0.988 | locus YDL101C, strain DUN1, hits give low values 0.995 | locus YDL134C, strain PPH21, hits give low values 0.975 | locus YDL185W, strain tfp1, hits give low values 0.98 | locus YDL192W, strain arf1, hits give low values 0.978 | locus YDR001C, strain nth1, hits give low values 0.981 | locus YDR069C, strain doa4, hits give low values 0.972 | locus YDR101C, strain arx1, hits give low values 0.97 | locus YDR137W, strain rgp1, hits give low values 0.892 | locus YDR150W, strain NUM1, hits give low values 1.01 | locus YDR159W, strain sac3, hits give low values 0.981 | locus YDR162C, strain NBP2, hits give low values 0.932 | locus YDR195W, strain ref2 1.01 | locus YDR297W, strain sur2, hits give low values 0.993 | locus YDR318W, strain mcm21, hits give low values 0.974 | locus YDR334W, strain swr1, hits give low values 0.977 | locus YDR335W, strain msn5, hits give low values 0.98 | locus YDR388W, hits give low values 0.975 | locus YDR392W, strain spt3, hits give low values 0.801 | locus YDR502C, strain sam2, hits give low values 0.957 | locus YEL003W, strain gim4, hits give low values 0.97 | locus YEL037C, strain rad23, hits give low values 0.966 | locus YEL061C, strain CIN8 (second series), hits give low values 0.967 | locus YEL061C, strain CIN8, hits give low values 0.995 | locus YER015W, strain faa2, hits give low values 0.974 | locus YER016W, strain bim1, hits give low values 0.98 | locus YER110C, hits give low values 0.982 | locus YER111C, strain swi4, hits give low values 0.988 | locus YER155C, strain BEM2 (second series), hits give low values 0.981 | locus YER155C, strain BEM2, hits give low values 0.999 | locus YER167W, strain BCK2, hits give low values 0.991 | locus YFR010W, strain ubp6, hits give low values 0.979 | locus YGL078C, strain dbp3, hits give low values 0.979 | locus YGL086W, strain mad1, hits give low values 0.991 | locus YGL167C, strain pmr1, hits give low values 0.972 | locus YGL173C, strain kem1, hits give low values 0.969 | locus YGL227W, strain vid30, hits give low values 0.984 | locus YGL240W, strain doc1, hits give low values 0.988 | locus YGL248W, strain PDE1, hits give low values 0.998 | locus YGL253W, strain hxk2, hits give low values 0.982 | locus YGR135W, strain pre9, hits give low values 0.986 | locus YGR229C, strain SMI1, hits give low values 0.948 | locus YGR252W, strain gcn5, hits give low values 0.978 | locus YHR013C, strain ard1, hits give low values 0.993 | locus YHR027C, strain rpn1, hits give low values 0.981 | locus YHR030C, strain SLT2, hits give low values 1 and 0.925 | locus YHR079C, strain IRE1 (second series), hits give low values 0.983 | locus YHR079C, strain IRE1, hits give low values 0.95 | locus YHR094C, strain hxt1, hits give low values 0.981 | locus YHR129C, strain ARP1, hits give low values 1.01 | locus YHR142W, strain chs7, hits give low values 0.952 | locus YHR200W, strain rpn10, hits give low values 0.986 | locus YIL066C, strain RNR3, hits give low values 0.99 | locus YIL073C, strain SPO22, hits give low values 0.9 | locus YIL125W, strain kgd1, hits give low values 0.986 | locus YIR030C, strain dcg1, hits give low values 0.984 | locus YJL092W, strain hpr5, hits give low values 0.976 | locus YJL095W, strain BCK1 (second series), hits give low values 0.99 | locus YJL095W, strain BCK1, hits give low values 0.932 and 0.954 | locus YJL115W, strain asf1, hits give low values 0.975 | locus YJL129C, strain trk1, hits give low values 0.919 | locus YJL134W, strain LCB3, hits give low values 0.995 | locus YJL154C, strain vps35, hits give low values 0.965 | locus YJL164C, strain tpk1, hits give low values 0.976 | locus YJL166W, strain qcr8, hits give low values 0.992 | locus YJL168C, strain set2, hits give low values 0.984 | locus YJL187C, strain SWE1 (second series), hits give low values 0.991 | locus YJL187C, strain SWE1, hits give low values 0.983 | locus YJR043C, strain POL32, hits give low values 1.01
